# Source: PubChem
# TDP1 cell noCPT: qHTS for Inhibitors of human tyrosyl-DNA phosphodiesterase 1 (TDP1): qHTS in cells in absence of CPT; DT40 Tdp1-/- hTDP1 cells, no CPT, ATP luminescence, 48 h; Potency, µM (titrated, usually from 46.2 µM), without a hit: top-dose activity change, negative = growth inhibition, hits mostly inhibitors; actives 15% (n = 420,000); AID 686978, 2013; note: potency is the fitted concentration of half-maximal effect; nearly all actives have a fitted effect of over 55% in size
#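 A cellular qHTS used chicken DT40 cells lacking endogenous Tdp1 but carrying stably transfected human TDP1. Compounds were applied without camptothecin, and cell growth kinetics were judged by ATP-dependent luminescence after ≥48 hr.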
# IL1B secr inh: blocks inflammasome-driven IL-1 beta release. THP-1 LPS/ATP IL-1B secretion, AlphaLISA, 16 h; active compounds read low. activity change, % at 57.5 µM. actives 4.7% (n = 360,000); in the data active = activity change below about -50%; inconclusive = mostly about -30% to -49%
#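 Secreted IL-1B measured by AlphaLISA bead assay after 16 h compound exposure of THP-1 cells; compounds (final up to 57.5 uM) added 1 h before LPS (250 ng/mL) and ATP (1.25 mM) stimulation; lower signal means less secretion.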
# TDP1 cell CPT: DT40-hTDP1 cell growth loss with CPT. chicken DT40 Tdp1-/-;hTDP1 cells + 20 nM CPT, ATP luminescence, 48 h. Potency, µM (series often up to 46.2 µM), for the others: top-dose activity change, negative = growth inhibition, actives largely listed as inhibitors. actives 12% (n = 420,000). AID 686979; note: potency is the fitted concentration of half-maximal effect; nearly all actives have a fitted effect of over 55% in size
#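 Cell growth measured by CellTiter-Glo luminescence after a minimum 48 h, 37 C compound exposure with 20 nM CPT in Tdp1-knockout DT40 cells stably expressing hTDP1, seeded 400/well; qHTS titration format.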
# HT1080-NT tox: kills 2HG-producing HT-1080-NT fibrosarcoma cells | Potency, µM (series often up to 46.1 µM), for inactives: at the highest dose activity, negative = less viability, most hits filed as cytotoxic | actives 1.6% (n = 360,000) | HT-1080-NT fibrosarcoma viability, CellTiter-Glo ATP luminescence, 48 h;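 note: NT is the 2HG producing partner of a matched IDH1 knockdown line; potency is the fitted concentration of half-maximal effect; 0% = DMSO-treated cells and -100% = media-only wells without cells; nearly all actives have a fitted effect of over 55% in size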
#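 HT-1080-NT; 750 cells/well; 5% FBS RPMI; 48 h compound, 37 degrees C; CellTiter-Glo luminescence; curve fitting and curve-class assignment.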
# HT1080 IDH1KD tx: toxicity to HT-1080 IDH1 knockdown cells (counter line); HT-1080 IDH1 knockdown viability, ATP luminescence, 48 h; Potency, µM (top dose mostly 46.1 µM), without a hit: top-dose activity, negative = toxicity, actives largely listed as cytotoxic; actives 2% (n = 360,000);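 note: potency is the fitted concentration of half-maximal effect; 0% = DMSO wells and -100% = cell-free medium wells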
#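 In this qHTS, HT-1080 cells depleted of IDH1 are exposed for 48 h at 37 °C to compound titrations. Toxicity is scored from CellTiter-Glo luminescence, with DMSO as full viability and medium alone as none.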
# * marks the source's active call; other numbers are inactive results; i = inactive; ? = inconclusive; . = not tested or not shown; [ ] = dose if it differs, or a comment. Hits are enriched below; roughly 19% of the tested compounds scored in any of these assays. Unless noted, calls come from the whole dose curve; as a rule, active = well fitted curve in the direction sought with a large enough effect; inconclusive = small, poorly fitted or top-dose-only effect, or another doubt; inactive = no such curve, though single readings can be large; an effect the other way counts as inactive or inconclusive. Unless noted, % is set by controls: 0 for no effect and ±100 for the full control effect.
SMILES,TDP1 cell noCPT,IL1B secr inh,TDP1 cell CPT,HT1080-NT tox,HT1080 IDH1KD tx
Cc1cccc(COC[C@H](CC(C)C)N2CCN(C(=O)c3ccc(C(F)(F)F)cc3)CCC2=O)c1,16µM*,?,?,-24%,?
Cc1ccc(S[C@@H](CCN2CC[C@H](C(C)(C)C)CCC2=O)c2ccccc2)cc1,?,-7,?,?,?
COc1ccc(-c2cc(C(=O)OCC(=O)NC(C)C)c3ccccc3n2)cc1,?,-4,15%,-22%,3%
Nc1ccc(NC(=O)c2cccc(C(=O)Nc3ccc(N)cc3Cl)c2)c(Cl)c1,16µM*,0,18µM*,?,16µM*
CCc1ccc(N(CC(=O)NCc2ccc3c(c2)OCO3)C(=O)c2csnn2)cc1,-21%,-7,-3%,-11%,-15%
Cc1ccc2[nH]c(=O)c(CN(CCCO)Cc3nnnn3Cc3ccccc3)cc2c1,11µM*,.,?,.,.
CCCCC(=O)NC(=S)Nc1nnn(CCC)n1,5.8µM*,23,4.1µM*,-8%,?
CC(C)(C)OC(=O)N1CCC(c2c(C(=O)NC3CCN(Cc4ccccc4)CC3)cnn2-c2ccc(F)cc2F)CC1,8.2µM*,.,12µM*,.,.
Cc1ccc(S(=O)(=O)N2CCC(NC(=O)c3cccc(C)c3)CC2)cc1,-17%,?,1%,15%,7%
COc1ccc(N2CCN(c3cc(C)nc4ccc(OC)cc34)CC2)cc1,23µM*,-1,15µM*,-29%,?
Cc1ccc(S(=O)(=O)NNC(=S)NCC2CCCO2)cc1 (stereo unspecified),9%,-13,12%,0%,-9%
CCCN1CCC(=O)N([C@H](CSc2ccc(C)cc2)Cc2ccccc2)CC1,?,-17,29µM*,-25%,-8%
CCCc1cc2c(cc1N(C)S(=O)(=O)c1ccccc1)OCO2,3.7µM*,-18,3.7µM*,1%,-10%
O=S(=O)(c1ccccc1)[C@@]1(c2ccccc2)C[C@@H]2ON=C(c3cccc(-c4ccccc4)c3)[C@@H]2C1,13µM*,-1,?,13%,6%
O=C(c1ccc([N+](=O)[O-])o1)N1CCN(c2nc3c(F)cc(F)cc3s2)CC1,?,-71*,?,9%,9%
CC(C)(C)OC(=O)N1CCC(c2c(C(=O)NCc3ccccc3)cnn2-c2cccc(F)c2)CC1,18µM*,.,?,.,.
Cc1ccc(-n2ncc3c(Nc4ccc(Oc5ccccc5)cc4)ncnc32)c(C)c1,23µM*,.,16µM*,.,.
O=C(NCc1ccccc1Cl)c1cnc(N2CCCCC2)c2ccccc12,?,.,18µM*,.,.
CC1(C)C(=O)OC(/C=C/c2cccc([N+](=O)[O-])c2)C(C)(C)C1=O (stereo unspecified),?,-4,-13%,-7%,-1%
O=C(O)c1c(C(=O)O)c(-c2ccc(Br)cc2)n2c1CSC2,-12%,-5,-1%,11%,7%
NS(=O)(=O)c1ccc(CCNc2nc3c(-c4cccc(F)c4)nnn3c3ccccc23)cc1,12µM*,27,?,-3%,-5%
CCCN1C(=O)c2ccccc2NC1c1ccc(Cl)cc1 (stereo unspecified),0%,28,-3%,-1%,-3%
CCn1nc(C(=O)Nc2cc(Cl)ccc2-n2cncn2)c2ccccc2c1=O,-9%,6,3%,9%,14%
O=C(NCCOc1ccccc1F)c1cccc(S(=O)(=O)N2CCN(c3ccccc3)CC2)c1,26µM*,-28,?,-3%,-2%
CSc1cccc(NC(=S)NC(=O)c2cccnc2)c1,-19%,13,-26%,7%,1%
SMILES,TDP1 cell noCPT,IL1B secr inh,TDP1 cell CPT,HT1080-NT tox,HT1080 IDH1KD tx
COCCCNC(=O)C1CCC(=O)N(c2ccc3c(c2)OCO3)C1c1ccc(OC)cc1 (stereo unspecified),7%,3,10%,9%,6%
COc1ccccc1-c1ccnc(-n2ncc(C(=O)NCC3(N4CCOCC4)CCCC3)c2C)n1,-19%,.,8%[9.04 µM],.,.
COc1ccc(SC[C@H](Cc2ccccc2)N2CCN(C)CCC2=O)cc1,?,-15,?,0%,-5%
CC(C)(C)OC(=O)C[C@@H]1C/C=C\C[C@H](CC(=O)N[C@H](CO)Cc2ccccc2)C(=O)N[C@H](Cc2ccccc2)COC1=O,13µM*,12,-47%,2%,-5%
CN1c2ccccc2C(=O)/C(=C\Nc2ccc(F)cc2F)S1(=O)=O,-16%,.,-24%,16%,16%
CCOc1ccccc1NC(=O)CN1CCC(NC(=O)c2ccccc2C)CC1,23µM*,1,23µM*,-2%,-13%
COc1ccc(N2CCN(C(=O)C(CC(C)C)NS(=O)(=O)c3ccc4nc(C)sc4c3)CC2)cc1 (stereo unspecified),-82%,.,12µM*,.,.
Cc1cc(C)nc(N2CCCC(C(=O)Nc3ccc(F)cc3)C2)n1 (stereo unspecified),-23%,10,?,12%,4%
CCN1C(=O)[C@@H]2[C@@H]3CN(S(=O)(=O)c4ccc(C)cc4)[C@@H](c4ccccc4F)[C@@H]3C(=O)C[C@@H]2C1=O,-23%,-9,-9%,22%,17%
Cc1cccc(NC(=O)c2sc3nc(C)nc(N4CCOCC4)c3c2C)c1,?,?,-29%,1%,3%
CC(C)C[C@@H](COCc1ccc([N+](=O)[O-])cc1)N1CCN(C(=O)c2ccc(C(F)(F)F)cc2)CCC1=O,16µM*,-24,?,-22%,?
